In the emibetuzumab library of Makowski et al. (2022):
This is one part of the list. The hit rate among all sequences tested is not known here.

B1: VH:VL chains; a variant is named by its letters at X, in order (parent)
chain 1: QVQLVQSGAEVKKPGASVKVSCKASGYTFTDYXMHWVRQAPGQGLEWMGXVNPNXXXTTYNQKFEGRVTMTTDTSTSTAYMELRSLRSDDTAVYYCARXNXLDXWGQGTTVTVSS
chain 2: DIQMTQSPSSLSASVGDRVTITCSVSSSVSSIYLHWYQQKPGKAPKLLIYSTSNLASGVPSRFSGSGSGTDFTLTISSLQPEDFATYYCQVYSGYPLTFGGGTKVEIK

Variants of: B1
Assay: yeast display scFab, FACS + sequencing
Conditions: with MET
Outline: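 Round-3 sorted and input populations from a heavy-chain CDR mutant scFab yeast library were deep sequenced in two replicates. Sorting used FACS on cells labelled for 3 h at room temperature with 1 nM HGFR-Fc and anti-Myc in PBSB with 1% milk, keeping the top 50% antigen-positive cells. Any sequence seen in both antigen-positive samples was called a binder, while one seen only in the input was called a non-binder.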
In the case of SEGRGDGA, the antigen binding call is reported as “no binding”.
For AKTKSDGV, the antigen binding call was “no binding”.
For ATGGDSGD, the antigen binding call was “no binding”.
With VKGRGVGA the antigen binding call was “binds”.
YKGRGVGA was tested, and the antigen binding call was “binds”.
With VEGRGDGA the antigen binding call was “no binding”.
In the case of YAGRGDGA, the antigen binding call is reported as “no binding”.
In the case of AKGRGDGA, the antigen binding call is reported as “no binding”.
For VRARGDGY, the antigen binding call was “binds”.
For VTGGDDGY, the antigen binding call was “no binding”.
With VTGGGDGS the antigen binding call was “no binding”.
In the case of VRGGGDGY, the antigen binding call is reported as “binds”.
VRGGDDGV was tested, and the antigen binding call was “no binding”.
VEARGDGA was tested, and the antigen binding call was “no binding”.
For ARERGDGY, the antigen binding call was “no binding”.
With VAGTGDGY the antigen binding call was “no binding”.
For VRGGSDGY, the antigen binding call was “binds”.
DAERTDGV was tested, and the antigen binding call was “no binding”.
With AEAGADVV the antigen binding call was “no binding”.
In the case of YTREGAVA, the antigen binding call is reported as “no binding”.
With VAEKGALA the antigen binding call was “no binding”.
With VRRRGALA the antigen binding call was “binds”.
In the case of YRRRGALA, the antigen binding call is reported as “binds”.
With YRRRGSLA the antigen binding call was “binds”.
With YRREGSLA the antigen binding call was “binds”.
For YAREGSGA, the antigen binding call was “no binding”.
VTEGGALA was tested, and the antigen binding call was “no binding”.
With VKGRADSV the antigen binding call was “no binding”.
With YRRRSSLA the antigen binding call was “binds”.
For YREETSGA, the antigen binding call was “no binding”.
YRRGGALA was tested, and the antigen binding call was “binds”.
For FKAGGSGA, the antigen binding call was “no binding”.
FRARGAGA was tested, and the antigen binding call was “binds”.
With ARARGSGA the antigen binding call was “no binding”.
FRARGSGA was tested, and the antigen binding call was “binds”.
With FEAGDSGA the antigen binding call was “no binding”.
For FRAGGSGA, the antigen binding call was “binds”.
For FRAGGAGA, the antigen binding call was “binds”.
For FAARDSGA, the antigen binding call was “no binding”.
DKGEGDLA was tested, and the antigen binding call was “no binding”.
In the case of VEEEGSGA, the antigen binding call is reported as “no binding”.
For YRRGSSAV, the antigen binding call was “binds”.
With YRRGGSAV the antigen binding call was “binds”.
For DRRGSDAV, the antigen binding call was “no binding”.
With YRREGSVV the antigen binding call was “binds”.
For YRREGSAV, the antigen binding call was “binds”.
In the case of YKREGSAV, the antigen binding call is reported as “no binding”.
VATRAVGA was tested, and the antigen binding call was “no binding”.
In the case of VKGRSDAS, the antigen binding call is reported as “no binding”.
In the case of DTGGGDAA, the antigen binding call is reported as “no binding”.
For VRRGSDGV, the antigen binding call was “no binding”.
With FTREASAV the antigen binding call was “no binding”.
In the case of VTTKSSAV, the antigen binding call is reported as “no binding”.
With FRRGSSAV the antigen binding call was “binds”.
VRRGSSAV was tested, and the antigen binding call was “binds”.
With VRTEDDWY the antigen binding call was “no binding”.
SEEEGDVA was tested, and the antigen binding call was “no binding”.
YTTGGDVA was tested, and the antigen binding call was “no binding”.
With VTAGDDGS the antigen binding call was “no binding”.
With DTTGSDVF the antigen binding call was “no binding”.
YRTRSSAV was tested, and the antigen binding call was “binds”.
With YRTRSAAV the antigen binding call was “binds”.
In the case of YRRRGASF, the antigen binding call is reported as “binds”.
In the case of YRRRGSSF, the antigen binding call is reported as “binds”.
With STGGNDAD the antigen binding call was “no binding”.
With YKAGGALA the antigen binding call was “binds”.
For YKGKGALA, the antigen binding call was “binds”.
In the case of YKGKGSLA, the antigen binding call is reported as “binds”.
YKGKGFGA was tested, and the antigen binding call was “no binding”.
YKGEGDLA was tested, and the antigen binding call was “no binding”.
YKAGGFGA was tested, and the antigen binding call was “no binding”.
FAAETDVF was tested, and the antigen binding call was “no binding”.
AARADDWD was tested, and the antigen binding call was “no binding”.
In the case of DTGEDDVY, the antigen binding call is reported as “no binding”.
In the case of SAGEGSLV, the antigen binding call is reported as “no binding”.
With DRAETDVY the antigen binding call was “no binding”.
For SAAGGASD chain 1 L45S, the antigen binding call was “no binding”.
In the case of YTTKSDGV, the antigen binding call is reported as “no binding”.
VTGTGDGA was tested, and the antigen binding call was “no binding”.
For STGGDDGA, the antigen binding call was “no binding”.
For FRRGGALD, the antigen binding call was “binds”.
In the case of YARGGDLD, the antigen binding call is reported as “no binding”.
For FRRGGSLD, the antigen binding call was “binds”.
For FARAAALD, the antigen binding call was “no binding”.
With DARGGSLD the antigen binding call was “no binding”.
In the case of FREGGALD, the antigen binding call is reported as “binds”.
For YRRGGALD, the antigen binding call was “binds”.
With VEKEGDGA the antigen binding call was “no binding”.
With AKAGSYGV the antigen binding call was “no binding”.
In the case of ATGRASLD, the antigen binding call is reported as “no binding”.
In the case of ARRGSSLD, the antigen binding call is reported as “binds”.
In the case of FRGGGSLD, the antigen binding call is reported as “binds”.
In the case of FRAEGSLD, the antigen binding call is reported as “binds”.
With FRKGGSLD the antigen binding call was “binds”.
FRGGGDWD was tested, and the antigen binding call was “no binding”.
With YTEGDDWY the antigen binding call was “no binding”.
For SEARSDGF, the antigen binding call was “no binding”.
DAKENDVA was tested, and the antigen binding call was “no binding”.
In the case of YTGGDDVD, the antigen binding call is reported as “no binding”.
With FRKGTALD the antigen binding call was “binds”.
In the case of VKEKGDLA, the antigen binding call is reported as “no binding”.
In the case of FRGKGSGA, the antigen binding call is reported as “binds”.
FKGKGFGA was tested, and the antigen binding call was “no binding”.
FKGKGSGA was tested, and the antigen binding call was “no binding”.
For FRTKSDLA, the antigen binding call was “no binding”.
With FREKGDLA the antigen binding call was “binds”.
For FRGKGAGA, the antigen binding call was “binds”.
With FRGKGSLA the antigen binding call was “binds”.
With DAKKNASF the antigen binding call was “no binding”.
VTREGAVA was tested, and the antigen binding call was “no binding”.
In the case of YTEGDDGA, the antigen binding call is reported as “no binding”.
In the case of FRGKSAAA, the antigen binding call is reported as “binds”.
With FRGKGAAA the antigen binding call was “binds”.
With VTGRAAWV the antigen binding call was “no binding”.
With YRRRGDVY the antigen binding call was “binds”.
In the case of YTERGDVY, the antigen binding call is reported as “no binding”.
YRRRGAVY was tested, and the antigen binding call was “binds”.
For YRRRGFWY, the antigen binding call was “no binding”.
For YRAGDDVY, the antigen binding call was “no binding”.
In the case of STTGSASF, the antigen binding call is reported as “no binding”.
For FKGRGSSS, the antigen binding call was “binds”.
For FKGRGSLS, the antigen binding call was “binds”.
With FKGRDSGS the antigen binding call was “no binding”.
In the case of VGATSVSF, the antigen binding call is reported as “no binding”.
With YARADDGS the antigen binding call was “no binding”.
In the case of VEAGDAGS, the antigen binding call is reported as “no binding”.
With DAEKGAWA the antigen binding call was “no binding”.
With YRTRDDVY the antigen binding call was “no binding”.
With DRGRDDVV the antigen binding call was “no binding”.
In the case of FRGRDDLV, the antigen binding call is reported as “no binding”.
For YRTRDALV, the antigen binding call was “binds”.
With ARGRDAWV the antigen binding call was “no binding”.
In the case of YRGRDYGV, the antigen binding call is reported as “no binding”.
With YRTRDDVV the antigen binding call was “binds”.
In the case of VRTEDAWV, the antigen binding call is reported as “no binding”.
In the case of YRTRDAWV, the antigen binding call is reported as “binds”.
In the case of YRGRDALV, the antigen binding call is reported as “binds”.
FRTRDFLV was tested, and the antigen binding call was “no binding”.
YARADDGD was tested, and the antigen binding call was “no binding”.
For YAAETDVF, the antigen binding call was “no binding”.
With VKEKGDGS the antigen binding call was “no binding”.
VKGTGFLD was tested, and the antigen binding call was “no binding”.
For YRAKGALA, the antigen binding call was “binds”.
For YRAKGSLA, the antigen binding call was “binds”.
For ATGANAAV, the antigen binding call was “no binding”.
AGGRSFVF was tested, and the antigen binding call was “no binding”.
In the case of YEGRNVGV, the antigen binding call is reported as “no binding”.
VAGTGDLA was tested, and the antigen binding call was “no binding”.
In the case of DEGGTDWD, the antigen binding call is reported as “no binding”.
YRAKGAGA was tested, and the antigen binding call was “binds”.
In the case of YRAKGYGA, the antigen binding call is reported as “no binding”.
With YRAKGVGA the antigen binding call was “binds”.
For SARGGYWY, the antigen binding call was “no binding”.
With DARGGAVY the antigen binding call was “no binding”.
YRKGGAAY was tested, and the antigen binding call was “binds”.
SRKEGAAY was tested, and the antigen binding call was “no binding”.
In the case of YRRGGAAY, the antigen binding call is reported as “binds”.
For YRRRGAAY, the antigen binding call was “binds”.
In the case of YRKGGDLY, the antigen binding call is reported as “no binding”.
With YRRKGAAY the antigen binding call was “binds”.
For STGRADWA, the antigen binding call was “no binding”.
SEARSALV was tested, and the antigen binding call was “no binding”.
For DEGGTSGV, the antigen binding call was “no binding”.
For FKKGSYVF, the antigen binding call was “no binding”.
For FKKGDAVS, the antigen binding call was “no binding”.
FKKGSAVV was tested, and the antigen binding call was “binds”.
FKKGSAAV was tested, and the antigen binding call was “binds”.
DKEGGAAV was tested, and the antigen binding call was “no binding”.
VAGGDDVF was tested, and the antigen binding call was “no binding”.
DEGKAAGS was tested, and the antigen binding call was “no binding”.
In the case of YRRRGASA, the antigen binding call is reported as “binds”.
For YRRRGVSA, the antigen binding call was “binds”.
In the case of VTGRAALA, the antigen binding call is reported as “no binding”.
In the case of SERRDVLY, the antigen binding call is reported as “no binding”.
DRAGDDWA was tested, and the antigen binding call was “no binding”.
In the case of VTETGSLV, the antigen binding call is reported as “no binding”.
With YRGGDSAS the antigen binding call was “binds”.
With VTGGDSAS the antigen binding call was “no binding”.
In the case of SAKRDSAS, the antigen binding call is reported as “no binding”.
With FRGRDFVS the antigen binding call was “no binding”.
In the case of DAKRDSAS, the antigen binding call is reported as “no binding”.
In the case of DRGRDDGS, the antigen binding call is reported as “no binding”.
With YRGRDSVS the antigen binding call was “binds”.
For YRGRDSAS, the antigen binding call was “binds”.
With YRGGDDSS the antigen binding call was “no binding”.
With YRTRDSAS the antigen binding call was “binds”.
VEAGDDSA was tested, and the antigen binding call was “no binding”.
In the case of SEARSDVY, the antigen binding call is reported as “no binding”.
For YTEGDFAV, the antigen binding call was “no binding”.
With VGRGNVGV the antigen binding call was “no binding”.
YRGEGSAS was tested, and the antigen binding call was “binds”.
DATGGDVD was tested, and the antigen binding call was “no binding”.
For SKGEGDWA, the antigen binding call was “no binding”.
For SKERGDWY, the antigen binding call was “no binding”.
SEKGGSSA was tested, and the antigen binding call was “no binding”.
With SKGASAWA the antigen binding call was “no binding”.
In the case of SKKRGAWA, the antigen binding call is reported as “binds”.
In the case of SKKRGAWY, the antigen binding call is reported as “binds”.
SKERGDAA was tested, and the antigen binding call was “no binding”.
For SEGRGAAA, the antigen binding call was “no binding”.
In the case of SKTKSSSA, the antigen binding call is reported as “no binding”.
With SKKRGAAA the antigen binding call was “binds”.
For SKKTGDLY, the antigen binding call was “no binding”.
With SKKRGASA the antigen binding call was “binds”.
VEKEGDGS was tested, and the antigen binding call was “no binding”.
In the case of YAAKNDGA, the antigen binding call is reported as “no binding”.
With YEGGADVV the antigen binding call was “no binding”.
With YRRGGSGY the antigen binding call was “binds”.
YRRGGAGY was tested, and the antigen binding call was “binds”.
For VAGTGDLY, the antigen binding call was “no binding”.
